Measured values: the supplement of paper PMC6522484
Where “and” joins values, the source holds several entries; their conditions need not be identical. Identical values can stand only once. ± gives the standard deviation of the averaged measurements.

How the values were obtained:
DLD1 [1] = assay: cell viability (CellTiter-Glo) relative to plate median (fraction of plate median); higher = more viable cells; settings: 5 µM; treatment time 24 h; reporter: 7TFP
Method in brief: (§1)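 Colorectal cancer cell lines stably transduced with lentiviral TCF/Wnt firefly luciferase reporters (7TFP or TCF4/Wnt) were seeded in 384-well plates. 24 h later they received library compounds at a final 5 µM for 24 h. Parallel plates were read for firefly luciferase or CellTiterGlo luminescence on a Tecan F500 reader. Each well's signal was normalised to the plate median (webcellHTS2, additive, no log transformation), and the mean of two independent replicates is reported.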

HCT116 = assay: as above; settings: 5 µM; treatment time 24 h; reporter: TCF4/Wnt
Method in brief: as §1

SW480 [2] = assay: as above; settings: 5 µM; treatment time 24 h; reporter: 7TFP
Method in brief: as §1

DLD1 [3] = assay: TCF/Wnt firefly luciferase reporter signal relative to plate median (fraction of plate median); higher = higher Wnt reporter signal; settings: 5 µM; treatment time 24 h; reporter: 7TFP
Method in brief: as §1

SW480 [4] = assay: as above; settings: 5 µM; treatment time 24 h; reporter: 7TFP
Method in brief: as §1

Row | SMILES | cell viability (DLD1 [1]) | cell viability (HCT116) | cell viability (SW480 [2]) | TCF/Wnt firefly luciferase reporter signal (DLD1 [3]) | TCF/Wnt firefly luciferase reporter signal (SW480 [4])
1 | O=c1cccc2ccc(O)c(O)c2c1O | 0.975 ± 0.012 | 0.994 ± 0.11 | 0.966 ± 0.033 | 0.994 ± 0.079 | 1.06 ± 0.042
2 | COc1ccc2c(c1OC)C(=O)O[C@@H]2[C@H]1c2c(cc3c(c2OC)OCO3)CCN1C | 0.9895 ± 0.0092 | 0.879 ± 0.0099 | 0.995 ± 0.0014 | 0.973 ± 0.17 | 0.945 ± 0.15
3 | C[C@]12CC[C@@H]3c4ccc(O)cc4CC[C@H]3[C@@H]1CC[C@@H]2OC(=O)CCC1CCCC1 | 0.957 ± 0.044 | 1.01 ± 0.065 | 0.967 ± 0.04 | 1.17 ± 0.021 | 1.11
4 | CC1(C)[C@@H](O[C@H]2O[C@H](C(=O)O)[C@@H](O)[C@H](O)[C@H]2O[C@@H]2O[C@H](C(=O)O)[C@@H](O)[C@H](O)[C@H]2O)CC[C@]2(C)[C@H]3C(=O)C=C4[C@@H]5C[C@@](C)(C(=O)O)CC[C@]5(C)CC[C@@]4(C)[C@]3(C)CC[C@@H]12 | 1.04 ± 0.042 | 1.14 | 1.02 ± 0.03 | 1.22 ± 0.13 | 1.16 ± 0.092
5 | O=C(O)c1cc(=O)c2cccc(O)c2[nH]1 | 0.932 ± 0.077 | 1.07 ± 0.1 | 0.946 ± 0.016 | 1.19 ± 0.014 | 1.15 ± 0.021
6 | C[C@]12CC[C@@H]3c4ccc(O)cc4CC[C@H]3[C@@H]1CCC2=O | 0.894 ± 0.038 | 1.05 ± 0.057 | 0.995 ± 0.064 | 1.15 ± 0.064 | 1.07 ± 0.085
7 | C#CCN(C)Cc1ccccc1 | 0.947 ± 0.053 | 1.08 ± 0.042 | 0.943 ± 0.0099 | 1.14 ± 0.014 | 1.03 ± 0.05
8 | O=C(O)CCCN1C(=O)c2cccc3cccc(c23)C1=O | 0.994 ± 0.08 | 1.04 ± 0.035 | 0.995 ± 0.05 | 0.96 ± 0.011 | 0.957 ± 0.047
9 | C[C@H]1[C@@H](O)O[C@@H]2O[C@@]3(C)CC[C@H]4[C@H](C)CC[C@@H]1[C@@]24OO3 | 1.05 ± 0.09 | 0.746 ± 0.12 | 1.24 ± 0.05 | 0.761 ± 0.2 | 1.01 ± 0.052
10 | COc1cc(O)c2c(c1)C(=O)c1cc3c(c(OC)c1C2=O)[C@@H]1CCO[C@@H]1O3 [Aversin] | 1.24 ± 0.17 | 1.18 ± 0.021 | 1.12 ± 0.021 | 0.95 ± 0.059 | 1.02 ± 0.16
11 | C=C1C[C@]23C[C@@]1(O)CC[C@H]2[C@@]12C=C[C@H](O)[C@@](C)(C(=O)O1)[C@H]2[C@@H]3C(=O)O | 1.03 ± 0.014 | 1.08 ± 0.05 | 1.02 ± 0.052 | 0.88 ± 0.0028 | 0.869 ± 0.14
12 | O=C(O)CCCC[C@@H]1SC[C@@H]2NC(=O)N[C@@H]21 | 1.03 ± 0.063 | 0.954 ± 0.04 | 0.948 ± 0.0042 | 0.982 ± 0.022 | 0.963 ± 0.0042
13 | C=C[C@@]1(C)CC(=O)[C@@]2(O)[C@](C)(O1)[C@@H](O)[C@@H](O)C1C(C)(C)CC[C@H](O)[C@@]12C (stereo not given in full) | 0.9975 ± 0.0035 | 0.96 ± 0.051 | 1.02 ± 0.014 | 0.923 ± 0.042 | 0.976 ± 0.13
14 | COc1ccc(/C=C/C(=O)c2ccc(O)cc2O)cc1OC | 0.955 ± 0.046 | 1.04 ± 0.035 | 1.08 ± 0.042 | 1.03 | 0.986 ± 0.062
15 | CC(C)NCC(O)c1ccc2ccccc2c1 (stereo not given) | 0.986 ± 0.035 | 1.01 ± 0.042 | 0.977 ± 0.0042 | 0.962 ± 0.097 | 1 ± 0.069
16 | Cc1cc(NS(=O)(=O)c2ccc(N)cc2)no1 | 1.035 ± 0.0071 | 1.15 ± 0.035 | 1.01 | 1.09 ± 0.11 | 0.988 ± 0.032
17 | COc1ccc2c(c1)CC[C@@H]1[C@@H]2CC[C@]2(C)[C@@H](O)CC[C@@H]12 | 0.928 ± 0.093 | 0.953 ± 0.15 | 1 ± 0.064 | 0.885 ± 0.18 | 0.969 ± 0.16

Row | SMILES | cell viability (DLD1 [1]) | cell viability (HCT116) | cell viability (SW480 [2]) | TCF/Wnt firefly luciferase reporter signal (DLD1 [3]) | TCF/Wnt firefly luciferase reporter signal (SW480 [4])
18 | CO[C@H]1O[C@H](CO)C(O[C@@H]2OC(C(=O)O)[C@@H](O[C@H]3O[C@H](COS(=O)(=O)O)C(O[C@@H]4OC(C(=O)O)[C@@H](O[C@H]5O[C@H](CO)C(O[C@@H]6OC(C(=O)O)[C@@H](O[C@H]7O[C@H](COS(=O)(=O)O)C(O[C@@H]8OC(C(=O)O)=C[C@H](O)C8OS(=O)(=O)O)[C@H](O)[C@H]7NC(C)=O)[C@H](O)[C@H]6O)[C@H](O)[C@H]5NC(C)=O)[C@H](O)[C@H]4O)[C@H](O)[C@H]3NC(C)=O)[C@H](O)[C@H]2O)[C@H](O)[C@H]1NC(C)=O (stereo not given in full) | 0.988 ± 0.032 | 1.05 ± 0.1 | 1.025 ± 0.0071 | 0.977 ± 0.2 | 0.98 ± 0.043
19 | CC(=O)O[C@H]1C[C@@]2(C)[C@H](c3ccoc3)OC(=O)[C@H]3O[C@]32[C@@]2(C)C1[C@]1(C)C(C[C@H]2OC(C)=O)C(C)(C)[C@H](OC(C)=O)C[C@@H]1OC(C)=O (stereo partly drawn) [11alpha-ACETOXYKHIVORIN] | 0.973 ± 0.014 | 0.895 ± 0.088 | 0.941 ± 0.013 | 1 ± 0.14 | 1.05 ± 0.11
20 | CN1CCN(CCCN2c3ccccc3Sc3ccc(C(F)(F)F)cc32)CC1 | 0.999 ± 0.0014 | 1.08 ± 0.13 | 1.09 ± 0.028 | 1.21 ± 0.17 | 1.05 ± 0.14
21 | O=C(OOC(=O)c1ccccc1)c1ccccc1 | 1.015 ± 0.0071 | 1.12 ± 0.16 | 0.998 ± 0.031 | 0.96 ± 0.071 | 1.03 ± 0.053
22 | COC(=O)c1c(C)cc(O)cc1O | 0.999 ± 0.03 | 0.837 ± 0.23 | 1 ± 0.037 | 1.15 ± 0.014 | 0.984 ± 0.11
23 | C[C@H](CCC(=O)O)[C@H]1CC[C@H]2[C@@H]3C(=O)C[C@@H]4CC(=O)CC[C@]4(C)[C@H]3CC(=O)[C@]12C | 0.956 and 0.954 | 0.911 and 0.941 | 0.912 and 0.967 | 0.894 and 1.06 | 1.05 and 1.15
24 | CCN(CCO)CCCC(C)Nc1ccnc2cc(Cl)ccc12 (stereo not given) | 1.05 ± 0.097 | 0.998 ± 0.1 | 0.986 ± 0.0057 | 1.02 ± 0.076 | 1.045 ± 0.0071
25 | CC(C)(C)NC[C@H](O)c1ccc(O)c(CO)c1 | 1.01 ± 0.13 | 0.93 ± 0.061 | 0.972 ± 0.069 | 1.02 | 1.07 ± 0.092
26 | CC12CCC3C(CC3(C)C)C(C)(CCC1=O)O2 (stereo not given) | 0.908 ± 0.033 | 0.972 ± 0.069 | 0.892 ± 0.016 | 0.883 ± 0.23 | 0.889 ± 0.13
27 | COc1ccc(-c2cc(=O)c3c(O)c(OC)c(OC)c(OC)c3o2)cc1 | 1.01 ± 0.032 | 1.04 ± 0.072 | 1.02 ± 0.055 | 0.953 ± 0.062 | 1.01 ± 0.021
28 | CC(C)(C(=O)O)c1ccc(C(O)CCCN2CCC(C(O)(c3ccccc3)c3ccccc3)CC2)cc1 (stereo not given) | 1.05 ± 0.078 | 0.899 ± 0.049 | 1.055 ± 0.0071 | 1.05 ± 0.028 | 1.13
29 | CC(=O)OCC(COC(C)=O)OC(C)=O | 0.905 ± 0.08 | 0.962 ± 0.082 | 0.948 ± 0.0099 | 0.929 ± 0.079 | 1 ± 0.011
30 | O=C1C=C2CC3(O)COc4cc(O)ccc4C3=C2C=C1O (stereo not given) | 1.02 ± 0.11 | 1.06 ± 0.12 | 0.98 ± 0.016 | 1.015 ± 0.0071 | 1.02
31 | O=C(CCCCC(=O)Nc1c(I)cc(I)c(C(=O)O)c1I)Nc1c(I)cc(I)c(C(=O)O)c1I | 1.05 | 1.08 ± 0.16 | 1.01 ± 0.03 | 1.05 ± 0.028 | 1.06 ± 0.021
32 | CCC(CCC(C)C1CCC2C3CCC4CC(O)CCC4(C)C3CCC12C)C(C)C (stereo not given) | 1.11 ± 0.057 | 1.06 ± 0.021 | 1.06 ± 0.021 | 1.23 ± 0.078 | 1.01 ± 0.015
33 | OC(Cn1cncn1)(Cn1cncn1)c1ccc(F)cc1F | 0.889 ± 0.033 | 0.883 ± 0.069 | 0.9295 ± 0.0064 | 1.09 ± 0.028 | 1.01 ± 0.054
34 | C#CCCCCCCCCCCCC(O)CC(O)CO.C=CCCCCCCCCCCCC(O)CC(O)CO (stereo not given) | 1.015 ± 0.0071 | 0.974 ± 0.0099 | 1.01 ± 0.051 | 1.05 ± 0.18 | 0.974 ± 0.11
